The supplement of paper PMC10849652
Of roughly 7,900 targets only a part is listed; those with a hit were picked by preference. About 0.6% of all pairs of compound and target were hits. Values without a mark were called inactive.

Columns and labels:
Assay in all cases: log2 fold change, soluble protein after heating vs DMSO (PISA); higher = thermal stabilisation; K562 cells, 10 uM, 30 min; active = over 0.2 and 3.5 SD of the protein, either way, in both replicates (recomputed)
saracatinib = compound: CN1CCN(CCOc2cc(OC3CCOCC3)c3c(Nc4c(Cl)ccc5c4OCO5)ncnc3c2)CC1 [saracatinib]
Method in brief: (§1)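 K562 cells at 2×10^6 cells/mL were given 10 μM compound for 30 min. Aliquots then went through 3 min of heating across 48°C-58°C, were pooled, and were extracted in PBS with 0.5% NP-40 at 4°C, and the supernatant after 21,000xg for 90 min was quantified by TMTpro 16plex LC-MS/MS with channel sums equalised. Thermal stability relative to control samples, from duplicates, is given as log2 fold change.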

alvocidib = compound: CN1CC[C@H](c2c(O)cc(O)c3c(=O)cc(-c4ccccc4Cl)oc23)[C@H](O)C1 [alvocidib]
Method in brief: as §1

Tubastatin A = compound: CN1CCc2c(c3ccccc3n2Cc2ccc(C(=O)NO)cc2)C1 [Tubastatin A]
Method in brief: as §1

[1] = compound: CNC(=O)C1=CC=CC=C1NC2=NC(=NC=C2Cl)NC3=C(C=C(C=C3)N4CCOCC4)OC
Method in brief: as §1

defactinib = compound: CNC(=O)c1ccc(Nc2ncc(C(F)(F)F)c(NCc3nccnc3N(C)S(C)(=O)=O)n2)cc1 [defactinib]
Method in brief: as §1

rucaparib = compound: CNCc1ccc(-c2[nH]c3cc(F)cc4c3c2CCNC4=O)cc1 [rucaparib]
Method in brief: as §1

[2] = compound: CNc1nc(-c2ccc3c(N)n[nH]c3c2)cc(N2C[C@@H](C(=O)NC3CCCCC3)CC[C@H]2C)n1
Method in brief: as §1

encorafenib = compound: COC(=O)N[C@@H](C)CNc1nccc(-c2cn(C(C)C)nc2-c2cc(Cl)cc(NS(C)(=O)=O)c2F)n1 [encorafenib]
Method in brief: as §1

[3] = compound: COC(=O)[C@H](CCSC)NC(=O)C1=C(C=C(C=C1)NC[C@H](CS)N)C2=CC=CC=C2
Method in brief: as §1

[4] = compound: COC1=CC=C(C=C1)CN2C=CC3=C2C=C(C=C3)C(=O)NO
Method in brief: as §1

zotarolimus = compound: CO[C@H]1C[C@@H]2CC[C@@H](C)[C@@](O)(O2)C(=O)C(=O)N2CCCC[C@H]2C(=O)O[C@H]([C@H](C)C[C@@H]2CC[C@H](n3cnnn3)[C@H](OC)C2)CC(=O)[C@H](C)/C=C(\C)[C@@H](O)[C@@H](OC)C(=O)[C@H](C)C[C@H](C)/C=C/C=C/C=C/1C [zotarolimus]
Method in brief: as §1

idasanutlin = compound: COc1cc(C(=O)O)ccc1NC(=O)[C@@H]1N[C@@H](CC(C)(C)C)[C@](C#N)(c2ccc(Cl)cc2F)[C@H]1c1cccc(Cl)c1F [idasanutlin]
Method in brief: as §1

[5] = compound: COc1cc2nc(-c3cc(F)ccc3O)nc(N[C@@H]3CNC[C@H]3C(C)(C)O)c2cc1OC
Method in brief: as §1

lapatinib = compound: CS(=O)(=O)CCNCc1ccc(-c2ccc3ncnc(Nc4ccc(OCc5cccc(F)c5)c(Cl)c4)c3c2)o1 [lapatinib]
Method in brief: as §1

sotrastaurin = compound: CN1CCN(c2nc(C3=C(c4c[nH]c5ccccc45)C(=O)NC3=O)c3ccccc3n2)CC1 [sotrastaurin]
Method in brief: as §1

filanesib = compound: CON(C)C(=O)N1N=C(c2cc(F)ccc2F)S[C@@]1(CCCN)c1ccccc1 [filanesib]
Method in brief: as §1

pictilisib = compound: CS(=O)(=O)N1CCN(Cc2cc3nc(-c4cccc5[nH]ncc45)nc(N4CCOCC4)c3s2)CC1 [pictilisib]
Method in brief: as §1

alisertib = compound: COc1cc(Nc2ncc3c(n2)-c2ccc(Cl)cc2C(c2c(F)cccc2OC)=NC3)ccc1C(=O)O [alisertib]
Method in brief: as §1

[6] = compound: COc1cccc2cc(-c3nc([C@H]4CC[C@H](C(=O)O)CC4)n4ncnc(N)c34)[nH]c12
Method in brief: as §1

gefitinib = compound: COc1cc2ncnc(Nc3ccc(F)c(Cl)c3)c2cc1OCCCN1CCOCC1 [gefitinib]
Method in brief: as §1

Sequence of UniProt P36956 (P36956 whole entry, looked up): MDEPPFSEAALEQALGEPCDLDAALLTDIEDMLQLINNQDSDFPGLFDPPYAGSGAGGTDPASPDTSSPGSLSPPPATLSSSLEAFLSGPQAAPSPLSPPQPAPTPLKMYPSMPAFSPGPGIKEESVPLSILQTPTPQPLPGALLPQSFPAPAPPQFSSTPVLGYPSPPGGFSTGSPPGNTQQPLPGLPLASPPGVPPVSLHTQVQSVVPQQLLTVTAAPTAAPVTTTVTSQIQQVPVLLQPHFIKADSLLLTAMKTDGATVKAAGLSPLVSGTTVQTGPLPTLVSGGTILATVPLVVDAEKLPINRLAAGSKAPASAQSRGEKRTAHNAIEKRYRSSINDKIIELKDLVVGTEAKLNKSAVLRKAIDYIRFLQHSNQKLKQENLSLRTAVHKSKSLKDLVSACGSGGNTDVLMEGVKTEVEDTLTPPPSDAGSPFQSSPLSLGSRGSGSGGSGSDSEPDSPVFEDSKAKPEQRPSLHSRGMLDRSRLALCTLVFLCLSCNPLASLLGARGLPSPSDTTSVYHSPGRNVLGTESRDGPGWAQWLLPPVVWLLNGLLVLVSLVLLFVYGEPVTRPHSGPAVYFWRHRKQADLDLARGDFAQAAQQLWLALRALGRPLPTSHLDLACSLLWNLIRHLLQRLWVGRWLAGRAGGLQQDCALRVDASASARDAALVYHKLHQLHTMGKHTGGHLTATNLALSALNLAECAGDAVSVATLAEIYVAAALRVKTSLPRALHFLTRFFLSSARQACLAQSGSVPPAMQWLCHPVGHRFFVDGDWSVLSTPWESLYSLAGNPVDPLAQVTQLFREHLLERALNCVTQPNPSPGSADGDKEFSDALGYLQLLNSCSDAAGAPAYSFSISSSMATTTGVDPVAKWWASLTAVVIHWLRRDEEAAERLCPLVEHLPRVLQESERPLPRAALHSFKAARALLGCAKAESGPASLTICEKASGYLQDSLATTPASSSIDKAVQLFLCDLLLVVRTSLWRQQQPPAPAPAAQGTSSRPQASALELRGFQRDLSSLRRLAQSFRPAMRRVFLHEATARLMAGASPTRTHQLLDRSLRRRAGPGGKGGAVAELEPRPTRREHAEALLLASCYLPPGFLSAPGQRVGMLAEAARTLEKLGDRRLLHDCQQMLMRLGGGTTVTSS
Sequence of UniProt P12931 (P12931 whole entry, looked up): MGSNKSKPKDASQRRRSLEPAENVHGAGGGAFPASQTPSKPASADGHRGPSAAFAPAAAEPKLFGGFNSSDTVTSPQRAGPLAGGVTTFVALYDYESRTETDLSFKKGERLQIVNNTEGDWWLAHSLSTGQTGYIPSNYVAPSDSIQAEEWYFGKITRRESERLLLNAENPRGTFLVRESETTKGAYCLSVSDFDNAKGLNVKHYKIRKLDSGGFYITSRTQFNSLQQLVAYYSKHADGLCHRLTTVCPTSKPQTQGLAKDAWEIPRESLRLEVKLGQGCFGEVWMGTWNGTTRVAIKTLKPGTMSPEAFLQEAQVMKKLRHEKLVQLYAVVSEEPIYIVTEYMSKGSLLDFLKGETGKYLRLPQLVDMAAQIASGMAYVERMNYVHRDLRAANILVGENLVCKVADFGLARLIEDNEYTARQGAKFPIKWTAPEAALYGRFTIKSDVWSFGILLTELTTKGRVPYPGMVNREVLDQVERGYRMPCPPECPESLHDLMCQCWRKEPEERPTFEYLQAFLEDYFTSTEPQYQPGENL
Sequence of UniProt Q8N9U0 (Q8N9U0 whole entry, looked up): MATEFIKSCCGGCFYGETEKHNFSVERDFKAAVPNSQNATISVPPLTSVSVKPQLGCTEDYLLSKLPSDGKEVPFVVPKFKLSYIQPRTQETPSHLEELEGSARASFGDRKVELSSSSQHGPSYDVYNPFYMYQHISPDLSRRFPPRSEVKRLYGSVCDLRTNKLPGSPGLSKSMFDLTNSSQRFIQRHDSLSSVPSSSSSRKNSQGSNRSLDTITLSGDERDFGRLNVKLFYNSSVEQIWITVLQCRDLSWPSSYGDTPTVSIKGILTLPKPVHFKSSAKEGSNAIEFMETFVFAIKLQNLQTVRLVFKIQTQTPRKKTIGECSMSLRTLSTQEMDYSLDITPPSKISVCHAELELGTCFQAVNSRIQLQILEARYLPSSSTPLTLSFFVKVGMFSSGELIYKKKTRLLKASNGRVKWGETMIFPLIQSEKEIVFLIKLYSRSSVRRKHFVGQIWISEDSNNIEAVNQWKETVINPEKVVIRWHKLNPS
Sequence of UniProt Q08AE8 (Q08AE8 whole entry, looked up): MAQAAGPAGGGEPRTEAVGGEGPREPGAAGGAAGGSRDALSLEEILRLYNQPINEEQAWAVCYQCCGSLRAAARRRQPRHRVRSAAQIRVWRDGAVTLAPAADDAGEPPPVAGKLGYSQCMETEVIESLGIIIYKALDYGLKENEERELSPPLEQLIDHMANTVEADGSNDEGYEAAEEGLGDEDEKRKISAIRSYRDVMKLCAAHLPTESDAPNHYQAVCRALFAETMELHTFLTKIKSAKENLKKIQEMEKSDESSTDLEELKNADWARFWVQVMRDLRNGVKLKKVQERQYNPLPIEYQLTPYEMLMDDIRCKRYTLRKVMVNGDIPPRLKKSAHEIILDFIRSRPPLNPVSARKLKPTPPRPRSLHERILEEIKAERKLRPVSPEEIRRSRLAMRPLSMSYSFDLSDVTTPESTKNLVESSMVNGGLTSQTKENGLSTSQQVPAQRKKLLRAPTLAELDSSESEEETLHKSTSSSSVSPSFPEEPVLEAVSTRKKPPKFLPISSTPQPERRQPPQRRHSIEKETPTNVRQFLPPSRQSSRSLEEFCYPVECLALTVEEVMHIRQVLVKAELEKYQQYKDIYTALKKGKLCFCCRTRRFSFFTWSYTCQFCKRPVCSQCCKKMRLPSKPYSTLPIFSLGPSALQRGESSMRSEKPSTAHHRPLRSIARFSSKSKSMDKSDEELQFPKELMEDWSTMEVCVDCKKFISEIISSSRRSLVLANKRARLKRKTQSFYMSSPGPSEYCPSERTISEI
Sequence of UniProt Q92581 (Q92581 whole entry, looked up): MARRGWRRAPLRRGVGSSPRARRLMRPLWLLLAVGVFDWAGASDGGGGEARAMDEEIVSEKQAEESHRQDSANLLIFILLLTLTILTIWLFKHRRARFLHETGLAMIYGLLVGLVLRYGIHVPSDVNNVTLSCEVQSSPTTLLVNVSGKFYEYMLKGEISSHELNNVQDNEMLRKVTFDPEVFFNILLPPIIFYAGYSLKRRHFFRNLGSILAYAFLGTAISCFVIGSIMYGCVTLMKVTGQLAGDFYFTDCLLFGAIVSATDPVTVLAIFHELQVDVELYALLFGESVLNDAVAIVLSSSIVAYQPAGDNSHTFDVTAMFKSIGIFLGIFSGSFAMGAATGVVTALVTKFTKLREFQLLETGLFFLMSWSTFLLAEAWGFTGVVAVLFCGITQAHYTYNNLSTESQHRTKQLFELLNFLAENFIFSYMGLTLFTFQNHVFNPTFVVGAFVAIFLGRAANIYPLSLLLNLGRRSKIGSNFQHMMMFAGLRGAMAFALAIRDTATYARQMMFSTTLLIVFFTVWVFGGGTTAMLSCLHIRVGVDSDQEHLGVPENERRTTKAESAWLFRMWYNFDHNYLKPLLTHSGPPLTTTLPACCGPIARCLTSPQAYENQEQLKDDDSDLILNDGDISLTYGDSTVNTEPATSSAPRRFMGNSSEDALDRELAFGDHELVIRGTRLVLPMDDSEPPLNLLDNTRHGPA
Sequence of UniProt Q9BYN0 (Q9BYN0 whole entry, looked up): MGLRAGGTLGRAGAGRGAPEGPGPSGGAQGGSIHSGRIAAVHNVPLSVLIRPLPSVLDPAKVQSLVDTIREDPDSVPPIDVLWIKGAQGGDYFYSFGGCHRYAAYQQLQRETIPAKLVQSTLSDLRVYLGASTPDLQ
Sequence of UniProt Q9H5L6 (Q9H5L6 whole entry, looked up): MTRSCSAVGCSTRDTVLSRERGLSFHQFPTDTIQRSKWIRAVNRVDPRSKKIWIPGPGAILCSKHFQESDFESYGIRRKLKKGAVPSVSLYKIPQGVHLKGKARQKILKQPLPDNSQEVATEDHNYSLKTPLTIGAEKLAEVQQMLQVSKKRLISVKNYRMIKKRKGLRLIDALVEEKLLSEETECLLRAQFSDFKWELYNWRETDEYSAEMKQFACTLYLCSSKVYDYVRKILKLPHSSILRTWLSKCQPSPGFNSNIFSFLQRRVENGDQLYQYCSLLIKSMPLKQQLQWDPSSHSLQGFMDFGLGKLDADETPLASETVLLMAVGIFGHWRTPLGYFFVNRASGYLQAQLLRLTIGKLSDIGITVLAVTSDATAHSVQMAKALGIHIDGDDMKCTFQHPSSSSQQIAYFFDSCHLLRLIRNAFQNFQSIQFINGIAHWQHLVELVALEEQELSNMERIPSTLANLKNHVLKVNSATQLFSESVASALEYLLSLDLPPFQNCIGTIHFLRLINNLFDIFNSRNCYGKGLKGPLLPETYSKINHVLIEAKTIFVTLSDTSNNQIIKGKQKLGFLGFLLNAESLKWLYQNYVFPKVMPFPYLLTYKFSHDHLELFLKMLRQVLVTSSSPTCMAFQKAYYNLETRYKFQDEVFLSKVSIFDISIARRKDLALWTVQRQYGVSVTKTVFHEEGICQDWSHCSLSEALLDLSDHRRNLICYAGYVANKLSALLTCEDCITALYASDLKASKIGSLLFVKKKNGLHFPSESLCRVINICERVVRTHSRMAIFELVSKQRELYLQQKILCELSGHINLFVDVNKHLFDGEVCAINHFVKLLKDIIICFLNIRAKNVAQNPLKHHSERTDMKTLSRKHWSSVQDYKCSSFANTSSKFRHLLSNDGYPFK
Sequence of UniProt P20226 (P20226 whole entry, looked up): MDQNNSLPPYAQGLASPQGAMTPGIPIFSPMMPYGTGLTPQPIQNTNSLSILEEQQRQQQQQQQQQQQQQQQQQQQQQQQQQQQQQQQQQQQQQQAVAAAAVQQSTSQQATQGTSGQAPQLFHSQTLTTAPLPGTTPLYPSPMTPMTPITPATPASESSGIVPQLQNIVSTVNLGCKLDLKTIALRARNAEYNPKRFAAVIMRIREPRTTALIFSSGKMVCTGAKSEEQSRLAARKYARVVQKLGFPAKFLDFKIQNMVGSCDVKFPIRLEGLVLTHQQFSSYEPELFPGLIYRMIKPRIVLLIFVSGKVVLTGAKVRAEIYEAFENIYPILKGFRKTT

Row | Target | log2 fold change (saracatinib) | log2 fold change (alvocidib) | log2 fold change (Tubastatin A) | log2 fold change [1] | log2 fold change (defactinib) | log2 fold change (rucaparib) | log2 fold change [2] | log2 fold change (encorafenib) | log2 fold change [3] | log2 fold change [4] | log2 fold change (zotarolimus) | log2 fold change (idasanutlin) | log2 fold change [5] | log2 fold change (lapatinib) | log2 fold change (sotrastaurin) | log2 fold change (filanesib) | log2 fold change (pictilisib) | log2 fold change (alisertib) | log2 fold change [6] | log2 fold change (gefitinib)
1 | SYK (UniProt P43405) | -0.151 | -0.168 | 0.355 | -0.113 | 0.249 | 0.258 | 0.03 | 0.112 | -0.012 | 0.085 | 0.066 | 0.25 | 0.204 | 0.06 | – | – | – | – | – | –
2 | TCOF1 isoform 3 (UniProt Q13428) | – | – | 0.054 | -0.007 | – | -0.065 | – | -0.084 | – | – | – | – | – | – | 0.326 | -0.152 | 0.188 | – | – | –
3 | SMARCA4 (UniProt P51532) | -0.303 | -0.068 | – | -0.17 | 0.134 | 0.099 | -0.091 | 0.049 | 0.022 | -0.101 | 0.09 | 0.15 | 0.273 | -0.544 (active) | -0.086 | 0.124 | 0.025 | -0.086 | -0.038 | –
4 | SNRK (UniProt Q9NRH2) | -0.092 | – | – | – | – | -0.099 | 0.011 | 0.002 | – | 0.15 | – | – | 0.84 (active) | 0.016 | 0.003 | 0.158 | – | – | – | –
5 | SSB (UniProt E7ERC4) | -0.05 | – | – | – | -0.205 | – | 0.018 | – | -0.092 | – | – | – | – | – | – | – | -0.086 | 0.494 | -0.37 | –
6 | SRXN1 (UniProt Q9BYN0) | – | 0.015 | 0.209 | – | -0.283 | 0.111 | – | -0.008 | 0.022 | 0.406 | 0.022 | -0.028 | -0.036 | 0.151 | 0.019 | 0.076 | -0.562 (active) | 0.098 | 0.001 | 0.012
7 | TC2N (UniProt Q8N9U0) | -0.215 | – | 0.308 | – | -0.341 | – | -0.064 | – | -0.096 | – | – | -0.003 | – | – | – | – | – | 0.012 | 0.127 | -0.066
8 | TBC1D20 isoform 3 (UniProt Q96BZ9) | – | -0.428 | – | 0.004 | -0.044 | 0.05 | – | 0.074 | -0.068 | 0.026 | 0.136 | -0.184 | 0.102 | -0.03 | 0.053 | -0.023 | -0.073 | -0.089 | -0.032 | 0.148
9 | SRC isoform 2 (UniProt P12931) | – | -0.061 | -0.108 | -0.069 | -0.077 | -0.343 | 0.007 | 0.082 | 0.188 | 0.197 | -0.123 | 0.119 | 0.017 | 0.088 | -0.167 | 0.229 | 0.113 | 0.01 | 0.219 | –
10 | TCOF1 isoform 6 (UniProt Q13428) | – | 0.104 | -0.103 | -0.149 | 0.027 | -0.022 | – | 0.162 | -0.053 | -0.318 | -0.062 | – | – | – | -0.094 | -0.087 | – | -0.263 | -0.105 | 0.028
11 | TM7SF2 (UniProt O76062) | 0.069 | -0.048 | – | -0.043 | -0.006 | – | 0.018 | – | -0.096 | – | -0.018 | – | -0.143 | 0 | -0.142 | -0.142 | – | – | – | 0.059
12 | SPIRE1 (UniProt Q08AE8) | – | 0.153 | 0.141 | -0.166 | 0.047 | 0.035 | – | -0.105 | -0.074 | -0.509 (active) | -0.051 | -0.023 | – | – | – | – | 0.188 | -0.033 | 0.049 | -0.013
13 | TBP (UniProt P20226) | 0.316 | 0.119 | -0.014 | – | -0.003 | 0.088 | -0.158 | 0.019 | -0.071 | -0.014 | -0.1 | -0.076 | 0.072 | 0.023 | – | – | – | 0.148 | 0.081 | 0.044
14 | SLC46A1 (UniProt Q96NT5) | – | 0.193 | 0.067 | 0.085 | 0.034 | -0.081 | – | -0.051 | -0.011 | – | -0.095 | -0.107 | – | – | – | – | 0.061 | – | – | –
15 | SLC8B1 (UniProt Q6J4K2) | 0.036 | 0.012 | – | -0.019 | 0.029 | – | -0.176 | – | -0.028 | 0.044 | -0.097 | -0.034 | 0.132 | 0.066 | – | – | 0.016 | – | – | –
16 | TEX30 (UniProt Q5JUR7) | -0.065 | -0.177 | 0.022 | 0.015 | -0.096 | – | -0.026 | – | 0.017 | -0.063 | 0.031 | -0.02 | 0.07 | -0.029 | – | – | 0.057 | 0.029 | 0.031 | -0.079
17 | THAP9 (UniProt Q9H5L6) | 0.039 | -0.087 | – | – | – | – | 0.186 | – | – | 0.434 | -0.139 | 0.008 | – | – | – | – | – | -0.068 | 0.011 | -0.142
18 | SREBF1 isoform 4 (UniProt P36956) | 0.077 | – | – | 0.033 | – | -0.164 | 0.045 | 0.044 | – | -0.089 | – | – | – | – | – | – | – | -0.014 | 0.098 | –
19 | SLC35B4 (UniProt Q969S0) | – | – | 0.014 | 0.046 | 0.086 | 0.036 | – | -0.015 | -0.146 | -0.076 | – | 0.027 | – | – | 0.012 | -0.119 | – | 0.032 | 0.076 | 0.149
20 | SPIN4 (UniProt Q56A73) | – | – | – | -0.199 | – | – | – | – | – | -1.43 (active) | – | – | – | – | – | – | – | – | – | –
21 | SLC9A6 isoform 3 (UniProt Q92581) | 0.128 | -0.044 | 0.04 | 0.104 | – | 0.165 | -0.107 | -0.162 | – | – | -0.051 | 0.098 | 0.055 | -0.072 | – | – | – | – | – | –
22 | TAOK2 (UniProt Q9UL54) | – | – | -0.003 | 0.244 | – | -0.012 | – | -0.028 | – | 0.189 | – | – | -0.02 | 0.022 | – | – | 0.003 | 0.107 | 0.003 | -0.095
23 | SSBP4 (UniProt Q9BWG4) | 0.409 (active) | – | 0.038 | -0.184 | – | 0.022 | 0.031 | -0.18 | – | -0.065 | – | 0.122 | 0.076 | -0.145 | 0 | -0.601 | 0.117 | 0.018 | 0.029 | -0.001
24 | SP2 (UniProt Q02086) | 0.09 | – | – | – | – | 0.324 | -0.132 | -0.025 | – | -0.319 | – | 0.277 | – | – | 0.091 | 0.012 | – | – | – | –
25 | STK17B (UniProt O94768) | – | – | – | -1.03 (active) | – | – | – | – | – | 0.01 | – | – | – | – | – | – | – | – | – | –
26 | TK1 (UniProt K7ERV3) | 0.037 | -0.009 | -0.013 | – | 0 | – | -0.058 | – | -0.003 | – | -0.034 | -0.075 | -0.107 | -0.107 | 0.011 | 0.005 | 0.102 | 0.121 | 0 | 0.026
